Measured values from the supplement of paper PMC11732987, “Enantioselective OTUD7B fragment discovery through chemoproteomics screening and high-throughput optimisation” (Communications Chemistry, 2025).

Key:
Assay in all cases: log2 ratio of Biotin-Ahx-Ub-VS probe labelling (fragment/DMSO); higher = less target engagement (more negative = stronger competition), active = hit call of the paper (q ≤ 0.05, log2 ratio ≤ -1)
Details in all cases: compound concentration: 200 uM; treatment time: 3 h
USP19 = molecular target: T1, USP19 (UniProt O94966)
T1 sequence (whole entry): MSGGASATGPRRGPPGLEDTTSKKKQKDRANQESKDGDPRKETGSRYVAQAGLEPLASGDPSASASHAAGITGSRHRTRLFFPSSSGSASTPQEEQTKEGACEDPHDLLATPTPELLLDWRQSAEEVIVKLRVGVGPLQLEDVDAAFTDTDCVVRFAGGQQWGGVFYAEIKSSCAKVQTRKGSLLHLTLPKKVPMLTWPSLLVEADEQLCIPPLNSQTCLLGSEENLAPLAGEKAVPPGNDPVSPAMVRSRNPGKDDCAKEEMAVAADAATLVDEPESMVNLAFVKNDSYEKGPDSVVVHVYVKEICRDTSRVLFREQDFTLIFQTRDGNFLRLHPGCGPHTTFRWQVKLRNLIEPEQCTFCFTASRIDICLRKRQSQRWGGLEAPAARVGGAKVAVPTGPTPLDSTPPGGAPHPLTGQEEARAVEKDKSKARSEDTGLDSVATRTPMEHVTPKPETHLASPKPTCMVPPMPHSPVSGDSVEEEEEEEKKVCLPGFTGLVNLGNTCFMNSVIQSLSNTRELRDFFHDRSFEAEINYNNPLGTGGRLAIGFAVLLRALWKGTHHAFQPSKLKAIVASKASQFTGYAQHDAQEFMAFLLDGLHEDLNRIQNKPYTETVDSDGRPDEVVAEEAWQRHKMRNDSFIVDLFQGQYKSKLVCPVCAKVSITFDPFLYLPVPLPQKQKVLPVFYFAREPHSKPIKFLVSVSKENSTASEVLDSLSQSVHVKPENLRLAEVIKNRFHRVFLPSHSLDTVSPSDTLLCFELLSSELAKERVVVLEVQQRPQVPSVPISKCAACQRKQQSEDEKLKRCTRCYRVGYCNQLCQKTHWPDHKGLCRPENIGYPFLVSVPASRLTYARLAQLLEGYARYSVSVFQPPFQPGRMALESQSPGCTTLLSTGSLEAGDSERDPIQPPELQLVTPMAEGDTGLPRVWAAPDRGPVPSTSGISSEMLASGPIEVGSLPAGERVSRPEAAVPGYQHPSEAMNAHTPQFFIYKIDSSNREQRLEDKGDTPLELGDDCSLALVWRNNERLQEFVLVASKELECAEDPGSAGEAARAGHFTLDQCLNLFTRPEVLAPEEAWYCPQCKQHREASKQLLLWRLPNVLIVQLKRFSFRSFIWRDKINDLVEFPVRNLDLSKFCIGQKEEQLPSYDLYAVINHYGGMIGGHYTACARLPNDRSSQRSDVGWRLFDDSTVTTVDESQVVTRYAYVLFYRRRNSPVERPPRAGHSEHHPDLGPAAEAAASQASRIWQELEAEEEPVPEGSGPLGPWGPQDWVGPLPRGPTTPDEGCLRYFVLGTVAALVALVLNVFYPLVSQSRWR
In short: (§1)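 Each value is an average log2 ratio of fragment to vehicle, tested by unpaired t-test. The underlying Spectronaut label-free quantities were global-median-normalised, and only proteins with ≥2 unique peptides were included. Triplicate HEK293T lysate samples (495 µg) were exposed to fragment at 200 µM or vehicle for 3 h, then to Biotin-Ahx-Ub-VS at 0.5 µM final for 1 h, before NeutrAvidin enrichment of labelled DUBs, LysC and trypsin digestion, and diaPASEF LC-MS/MS.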

USP22 = molecular target: T2, USP22 (UniProt Q9UPT9)
T2 sequence (whole entry): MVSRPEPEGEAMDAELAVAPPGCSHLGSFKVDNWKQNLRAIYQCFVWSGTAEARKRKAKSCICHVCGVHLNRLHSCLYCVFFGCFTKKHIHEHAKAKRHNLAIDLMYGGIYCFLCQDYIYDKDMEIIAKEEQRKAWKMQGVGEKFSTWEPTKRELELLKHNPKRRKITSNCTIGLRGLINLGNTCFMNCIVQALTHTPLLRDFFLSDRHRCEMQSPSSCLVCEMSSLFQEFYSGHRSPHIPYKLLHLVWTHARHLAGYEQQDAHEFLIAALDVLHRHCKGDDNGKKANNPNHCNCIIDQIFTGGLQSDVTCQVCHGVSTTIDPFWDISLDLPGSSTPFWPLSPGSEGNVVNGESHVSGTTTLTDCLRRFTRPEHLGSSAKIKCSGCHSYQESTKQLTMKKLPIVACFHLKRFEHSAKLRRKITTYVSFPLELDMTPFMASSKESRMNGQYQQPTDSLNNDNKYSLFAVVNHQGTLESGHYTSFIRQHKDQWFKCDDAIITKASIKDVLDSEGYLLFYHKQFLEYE
In short: as §1

USP24 = USP24 (UniProt Q9UPU5)
In short: as §1

USP25 = molecular target: T3, USP25 (UniProt Q9UHP3)
T3 sequence (whole entry): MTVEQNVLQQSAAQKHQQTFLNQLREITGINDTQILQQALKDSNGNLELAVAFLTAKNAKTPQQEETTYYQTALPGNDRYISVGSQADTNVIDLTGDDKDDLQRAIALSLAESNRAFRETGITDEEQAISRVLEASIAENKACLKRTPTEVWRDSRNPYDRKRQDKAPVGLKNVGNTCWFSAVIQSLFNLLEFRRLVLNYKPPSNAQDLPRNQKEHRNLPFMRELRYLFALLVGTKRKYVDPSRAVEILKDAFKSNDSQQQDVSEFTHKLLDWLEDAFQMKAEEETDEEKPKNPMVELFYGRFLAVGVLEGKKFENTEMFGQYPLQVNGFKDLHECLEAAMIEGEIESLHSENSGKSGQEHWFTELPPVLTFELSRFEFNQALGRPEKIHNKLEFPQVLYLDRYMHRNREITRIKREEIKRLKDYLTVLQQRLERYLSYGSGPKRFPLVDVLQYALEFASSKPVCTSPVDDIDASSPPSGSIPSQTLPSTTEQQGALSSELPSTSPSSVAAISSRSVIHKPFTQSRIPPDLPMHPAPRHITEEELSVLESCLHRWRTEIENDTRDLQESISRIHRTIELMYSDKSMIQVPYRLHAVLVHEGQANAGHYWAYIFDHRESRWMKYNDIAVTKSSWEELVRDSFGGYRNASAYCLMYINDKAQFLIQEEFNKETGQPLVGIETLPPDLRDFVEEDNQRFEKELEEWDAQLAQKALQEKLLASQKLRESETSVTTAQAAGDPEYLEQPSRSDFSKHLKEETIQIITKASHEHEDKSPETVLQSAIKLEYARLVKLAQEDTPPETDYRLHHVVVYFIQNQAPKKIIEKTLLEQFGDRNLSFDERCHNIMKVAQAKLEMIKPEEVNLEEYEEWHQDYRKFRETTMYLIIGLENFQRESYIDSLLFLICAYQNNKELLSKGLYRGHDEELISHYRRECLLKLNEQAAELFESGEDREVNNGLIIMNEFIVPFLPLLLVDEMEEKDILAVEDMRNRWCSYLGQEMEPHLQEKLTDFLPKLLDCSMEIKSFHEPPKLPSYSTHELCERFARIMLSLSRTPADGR
In short: as §1

USP28 = molecular target: T4, USP28 (UniProt Q96RU2)
T4 sequence (whole entry): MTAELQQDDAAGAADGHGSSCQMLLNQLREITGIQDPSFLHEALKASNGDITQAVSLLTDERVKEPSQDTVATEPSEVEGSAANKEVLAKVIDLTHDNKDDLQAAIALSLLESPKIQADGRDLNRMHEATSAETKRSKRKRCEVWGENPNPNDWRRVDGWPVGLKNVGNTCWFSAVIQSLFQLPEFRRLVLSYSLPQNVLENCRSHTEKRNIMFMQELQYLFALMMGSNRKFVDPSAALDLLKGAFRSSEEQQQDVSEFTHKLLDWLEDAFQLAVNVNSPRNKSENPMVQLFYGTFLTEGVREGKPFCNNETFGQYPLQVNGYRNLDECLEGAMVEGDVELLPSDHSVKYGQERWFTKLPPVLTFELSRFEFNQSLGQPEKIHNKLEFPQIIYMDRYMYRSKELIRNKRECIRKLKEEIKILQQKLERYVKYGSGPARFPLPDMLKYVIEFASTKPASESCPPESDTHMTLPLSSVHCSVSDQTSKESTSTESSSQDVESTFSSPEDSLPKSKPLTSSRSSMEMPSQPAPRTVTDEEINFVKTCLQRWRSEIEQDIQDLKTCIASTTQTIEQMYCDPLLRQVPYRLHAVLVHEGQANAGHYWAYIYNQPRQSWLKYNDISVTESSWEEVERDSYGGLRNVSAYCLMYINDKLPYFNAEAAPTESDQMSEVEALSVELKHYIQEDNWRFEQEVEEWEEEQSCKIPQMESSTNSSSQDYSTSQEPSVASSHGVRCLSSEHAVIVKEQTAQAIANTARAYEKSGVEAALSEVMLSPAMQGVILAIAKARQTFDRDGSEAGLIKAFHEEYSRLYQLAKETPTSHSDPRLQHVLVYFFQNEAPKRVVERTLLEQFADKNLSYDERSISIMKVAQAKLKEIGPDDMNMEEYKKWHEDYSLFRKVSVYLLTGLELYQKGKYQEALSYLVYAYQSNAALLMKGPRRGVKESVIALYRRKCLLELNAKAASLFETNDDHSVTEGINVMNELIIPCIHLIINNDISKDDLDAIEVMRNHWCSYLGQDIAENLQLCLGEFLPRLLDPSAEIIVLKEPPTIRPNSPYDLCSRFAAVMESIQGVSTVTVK
In short: as §1

Measured: log2 ratio of Biotin-Ahx-Ub-VS probe labelling

Chain of USP24 (Q9UPU5 whole entry): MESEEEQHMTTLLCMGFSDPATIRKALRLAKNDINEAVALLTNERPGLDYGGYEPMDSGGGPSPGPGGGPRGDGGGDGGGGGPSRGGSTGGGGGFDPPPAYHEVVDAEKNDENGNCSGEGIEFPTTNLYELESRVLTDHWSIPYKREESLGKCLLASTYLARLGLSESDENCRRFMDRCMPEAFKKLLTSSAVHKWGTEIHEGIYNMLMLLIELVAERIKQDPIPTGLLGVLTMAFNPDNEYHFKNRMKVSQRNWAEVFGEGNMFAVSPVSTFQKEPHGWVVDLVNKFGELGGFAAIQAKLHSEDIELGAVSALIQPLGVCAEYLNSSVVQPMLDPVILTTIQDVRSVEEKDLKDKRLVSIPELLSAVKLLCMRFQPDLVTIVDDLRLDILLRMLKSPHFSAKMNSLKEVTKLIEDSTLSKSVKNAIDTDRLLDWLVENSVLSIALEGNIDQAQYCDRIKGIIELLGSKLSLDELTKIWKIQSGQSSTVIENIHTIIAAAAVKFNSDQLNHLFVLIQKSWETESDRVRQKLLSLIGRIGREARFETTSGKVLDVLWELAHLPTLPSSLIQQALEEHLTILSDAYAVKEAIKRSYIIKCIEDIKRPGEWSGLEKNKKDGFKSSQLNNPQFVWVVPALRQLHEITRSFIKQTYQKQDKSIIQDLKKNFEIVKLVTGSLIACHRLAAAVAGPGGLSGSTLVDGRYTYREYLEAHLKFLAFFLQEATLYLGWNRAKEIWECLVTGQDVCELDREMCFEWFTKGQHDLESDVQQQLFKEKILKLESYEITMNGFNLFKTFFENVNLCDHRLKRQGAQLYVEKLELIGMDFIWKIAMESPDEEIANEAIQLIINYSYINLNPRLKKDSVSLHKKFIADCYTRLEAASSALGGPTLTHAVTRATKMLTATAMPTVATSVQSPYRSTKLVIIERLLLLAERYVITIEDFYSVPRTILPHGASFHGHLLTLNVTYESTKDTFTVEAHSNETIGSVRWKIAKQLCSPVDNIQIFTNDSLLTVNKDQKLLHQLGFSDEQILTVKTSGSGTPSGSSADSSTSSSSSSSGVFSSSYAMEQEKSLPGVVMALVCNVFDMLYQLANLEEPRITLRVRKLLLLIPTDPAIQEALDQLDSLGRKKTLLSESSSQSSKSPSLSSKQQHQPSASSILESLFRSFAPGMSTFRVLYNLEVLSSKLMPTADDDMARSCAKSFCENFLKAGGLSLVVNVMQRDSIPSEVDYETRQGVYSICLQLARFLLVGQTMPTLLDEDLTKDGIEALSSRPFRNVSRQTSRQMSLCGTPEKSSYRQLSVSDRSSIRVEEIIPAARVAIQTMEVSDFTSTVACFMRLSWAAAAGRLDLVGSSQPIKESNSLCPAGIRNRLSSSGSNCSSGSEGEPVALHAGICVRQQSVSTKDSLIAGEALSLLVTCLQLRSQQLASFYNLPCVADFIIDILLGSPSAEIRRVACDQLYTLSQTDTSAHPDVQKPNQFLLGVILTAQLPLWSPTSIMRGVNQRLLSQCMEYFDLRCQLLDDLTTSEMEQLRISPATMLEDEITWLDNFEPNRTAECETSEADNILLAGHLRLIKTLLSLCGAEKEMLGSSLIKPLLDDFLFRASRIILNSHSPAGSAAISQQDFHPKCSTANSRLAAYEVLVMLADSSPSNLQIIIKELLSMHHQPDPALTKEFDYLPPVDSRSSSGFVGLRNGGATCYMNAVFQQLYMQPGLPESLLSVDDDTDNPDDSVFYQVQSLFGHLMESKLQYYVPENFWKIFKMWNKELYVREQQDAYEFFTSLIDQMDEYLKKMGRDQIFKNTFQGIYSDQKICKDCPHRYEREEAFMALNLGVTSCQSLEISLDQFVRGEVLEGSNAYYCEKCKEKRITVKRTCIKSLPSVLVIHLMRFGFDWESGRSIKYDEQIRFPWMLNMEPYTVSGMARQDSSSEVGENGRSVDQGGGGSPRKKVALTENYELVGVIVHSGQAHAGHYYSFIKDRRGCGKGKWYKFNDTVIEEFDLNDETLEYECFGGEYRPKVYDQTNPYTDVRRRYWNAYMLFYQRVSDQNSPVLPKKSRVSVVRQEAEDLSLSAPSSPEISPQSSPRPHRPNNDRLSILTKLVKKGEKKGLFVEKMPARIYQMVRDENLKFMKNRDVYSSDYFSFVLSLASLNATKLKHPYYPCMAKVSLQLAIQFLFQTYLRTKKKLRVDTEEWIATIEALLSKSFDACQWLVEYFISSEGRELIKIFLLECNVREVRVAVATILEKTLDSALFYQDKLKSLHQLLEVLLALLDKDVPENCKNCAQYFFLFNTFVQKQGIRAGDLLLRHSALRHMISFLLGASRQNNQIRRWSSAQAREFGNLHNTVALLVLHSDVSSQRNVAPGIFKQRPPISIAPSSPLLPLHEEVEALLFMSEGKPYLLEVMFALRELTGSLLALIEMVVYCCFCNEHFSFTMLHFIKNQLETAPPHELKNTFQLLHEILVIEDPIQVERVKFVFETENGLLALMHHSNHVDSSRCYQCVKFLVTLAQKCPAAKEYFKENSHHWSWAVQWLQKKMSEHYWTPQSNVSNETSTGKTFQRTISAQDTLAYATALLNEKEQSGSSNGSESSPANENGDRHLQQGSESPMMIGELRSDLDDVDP

O=C(CCl)NCc1ccc(N2CCOCC2)nc1
inactive: USP19 -0.163 | USP22 -0.181 | USP24 -0.312 | USP25 -0.432 | USP28 -0.485
